Results published in PubChem BioAssay AID434994 (NMMLSC, 2010).
The other results are listed elsewhere or left out. Calls of active or inactive are those of the source.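 Rule for the calls: active = superoxide signal below 65% of the plate average of sample wells; inactive = the rest.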

test: retest of yeast aging ROS inhibitors – cherry picked compounds, confirmation (AID 434994);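 note: cells aged with compound for 7 days at 30 degrees C before staining; 100% equals mean DHE fluorescence of all compound wells on the plate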; conditions: S. cerevisiae aging, superoxide DHE fluorescence; at 10 µM; stronger effect = lower value

Compound	superoxide response (% of plate)
CSc1ncc(Cl)c(C(=O)Nc2cc(C)ccc2C)n1	95.3% (inactive)
Cc1ccc(-c2nc(CSCC(=O)NC3CCN(Cc4ccccc4)CC3)c(C)o2)cc1	101% (inactive)
O=C(Nc1cccc(Cl)c1Cl)c1ccccc1NC(=O)C1CC=CCC1C(=O)O (configuration not stated)	101% (inactive)
COc1ccc(NC(C)=O)cc1NC(=O)CN1CCN(c2ccccn2)CC1	103% (inactive)
Cc1cc(C(F)F)n2nc(C(=O)Nc3ccc(S(=O)(=O)NC45CC6CC(CC(C6)C4)C5)cc3)nc2n1	111% (inactive)
Cc1ccc(-c2nnc(Nc3ccc(C(=O)N(C)C)cc3)c3ccccc23)cc1S(N)(=O)=O	107% (inactive)
O=[N+]([O-])c1ccc2c(c1)Nc1nc3ccccc3nc1N2	82.5% (inactive)
CC(=O)c1ccc2c(c1)c1ccccc1n2CC(C)C	107% (inactive)
COc1ccc(CCNC(=O)c2ccccc2-c2ccccc2C(=O)O)cc1OC	108% (inactive)
CCN(CC)C(=O)CSc1nnc(-c2cccc(OC)c2)o1	113% (inactive)
CCN(CC)c1ccc(NC(=O)CN2CCN(c3ccccn3)CC2)cc1	101% (inactive)
Cc1cc2oc(C(=O)Nc3c(C)n(C)n(-c4ccccc4)c3=O)c(C)c2cc1Cl	93.5% (inactive)
CC(=O)C[C@@H](O)CC(=O)[C@H]1OC(=O)CCCCCCc2ccccc21	103% (inactive)
O=C(Nc1ccc(Br)cn1)c1ccc([N+](=O)[O-])cc1Cl	96.2% (inactive)
CCn1c2ccccc2c2cc(CC(N)=O)ccc21	111% (inactive)
Cc1ccc(NC(=O)Cn2nc(C)c3ccccc3c2=O)c(C)c1	114% (inactive)
CSc1sc(C(=O)NNC(=O)c2ccc(Cl)cc2)c2c1C=CCC2	104% (inactive)
CC(C)(C)NC(=O)COc1ccc(CNc2ccc3[nH]c(=O)[nH]c3c2)cc1	96.2% (inactive)
Cn1c(Nc2ccccc2)cc(=O)n(C)c1=O	100% (inactive)
CC(C)NC(=O)/C(C#N)=C\c1ccc(N(C)C)c(Br)c1	88.1% (inactive)
COC(=O)CNC(=O)c1ccc(OC2CCN(C(=O)C3CC3)CC2)cc1	103% (inactive)
O=C(CSc1ccc(-c2ccc(-n3cccn3)cc2)nn1)Nc1ccc([N+](=O)[O-])cc1	95.7% (inactive)
